Measured values taken from article PMC12136788.
Substitutions are numbered along the chain they refer to. Over roughly 24,000 sequences, “enrichment r” has its median near 0.99; the highest 2% begin near 3.7. The full list was thinned out, with the highest values kept by preference.

T1: UNK ZnF1-3 (human, UniProt Q9C0B0 31-174)
T1 sequence: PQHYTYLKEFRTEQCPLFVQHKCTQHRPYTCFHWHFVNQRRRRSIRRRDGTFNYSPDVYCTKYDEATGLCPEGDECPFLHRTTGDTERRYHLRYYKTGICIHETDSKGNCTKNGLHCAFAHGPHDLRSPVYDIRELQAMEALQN

B1: chr4:88367131:88367132:-_ENSMUSG00000070923_ENSMUST00000094993|mus_mus|FALSE|FALSE (ssRNA)
RNA: GGGAGUUCUACAGUCCGACGAUCUUGGUAAUUGCUUGCUUCCAAAAGUAAAUUCACACAGGUAUUGUCUGUUCUCAUGAAAUCUACUGUCUGCACAUAGUUGAUGAGAUCCUGUGGUGUCAUCAGUGGAAAGCGAAUAUUCUUCAACAGAGGAUUGAGCAUCA
B2: chr12:16048344:16048345:+_ENSG00000023734_ENST00000419869|hu_hu|hu_hu_hu_mus_True|78_98 (ssRNA)
RNA: GGGAGUUCUACAGUCCGACGAUCAGAUCGUCCAUAAGUUAUAACCAAAAUCUCUCCCUCAGGAAUAUACUCCAUGCUGCUAACAGACAUAUUAAAAUUCAGAGAUUUCACUUCUGUCAUUGUGGCAUGAUCCCAGAGCCGAACCAACAGAGGAUUGAGCAUCA
B3: 201281127_201284068_384_CDS_ENSG00000196141_ENST00000360760|human|control|control (ssRNA)
RNA: GGGAGUUCUACAGUCCGACGAUCCGGCUGCAGGGGCCCUGCCUCAGGCCUCUCCACCUUGUCUUUAGCAUCUUUGUUGCCUUGAUGCUGCUUGGACUUGCUUCUUUUUCUUUUAUUGUUCUUCUUUUUUCCUGUCAUAUUCCACAACAGAGGAUUGAGCAUCA
B4: chr4:144460044:144460045:+_ENSG00000153147_ENST00000283131|hu_mus|hu_hu_hu_mus_False|1_78 (ssRNA)
RNA: GGGAGUUCUACAGUCCGACGAUCACGGUCCAUAGCCUGAAGAUCAACUUGCGGAUUCCAAUCAGAAUCAUAUAAAAUGACUACAUCAGCAGUUGCAAGAUUGAUGCCCAGACCACCAGCACGUGUGCUUAGCAUAAAAACAAACAACAGAGGAUUGAGCAUCA
B5: 32049908_32050383_1188_CDS_ENSMUSG00000039262_ENSMUST00000036691|mouse|control|control (ssRNA)
RNA: GGGAGUUCUACAGUCCGACGAUCUUCUUUCCCAUCUUGGUCGUUCAUCUGGAACUGUCUGAAAGGAACACGGGGUUCCAGGCGGAGCUGAGGAAGGGGAAAAGAGCUUCGUUCCACCGUAGUCUGGUUCUCUGAUGACUGUGGCAACAGAGGAUUGAGCAUCA
B6: chr16:1859243:1859244:-_ENSG00000063854_ENST00000397353|hu_mus|FALSE|FALSE (ssRNA)
RNA: GGGAGUUCUACAGUCCGACGAUCAAUUAACUGAAAAGUAGACUGUCCUGCAUUAGCAGCAGGCCAGUCGGUUAGAAGUCCCUGUCCCAGCGUGGGUGUGCCUCAGUCCCGAGGCACCUUGAACUGGUCCUUCUCCCUGCGGAUCAACAGAGGAUUGAGCAUCA
B7: chr11:54532911:54532912:-_ENSMUSG00000052298_ENSMUST00000064104|mus_mus|motif|central (ssRNA)
RNA: GGGAGUUCUACAGUCCGACGAUCGCAGAGGGGCUGGAGGUGCAAUGAAAAGGCUUAAAAUGGAAAAAUUACAAUACAGUGCGGGCAGUCACAGAAAAGACCAUGCUAAGAUCCGAUCCAUGUCAAUUAAACAUUGAAAAUUCACAACAGAGGAUUGAGCAUCA
B8: chr19:16212804:16212805:+_ENSG00000167460_ENST00000300933|hu_mus|hu_hu_hu_mus_False|18_68 (ssRNA)
RNA: GGGAGUUCUACAGUCCGACGAUCAACAAUUCUGGAGUGAAGGAAAGAUGUAACAUGGAACAGCAUUCCAUCUAUUACAGAAGGCACAUGGGCAACAAUGAUCACCCCAGCAUUCUCCUACGUUGACCUUAAAGACAAUCUGUUCAACAGAGGAUUGAGCAUCA
B9: chr17:35122734:35122735:+_ENSMUSG00000007050_ENSMUST00000114011|mus_mus|FALSE|FALSE (ssRNA)
RNA: GGGAGUUCUACAGUCCGACGAUCUCCAUCCCUCAAAUGUAUUACAUGUCGCCACGGAAGGGCUUAGGAUGCUGCUCCCAUCUCCAGGAAAGAUGAGAAAAAGGUACAGACUGGGAGCCAGUCCAGGACCAUUCUGCAGUUCCUCAACAGAGGAUUGAGCAUCA
B10: chr10:70021928:70021929:-_ENSMUSG00000037747_ENSMUST00000162251|mus_hu|motif|central (ssRNA)
RNA: GGGAGUUCUACAGUCCGACGAUCAUGCUUCAGUGGAAAACAUCUGGUGAUAAAAAUGGACAACAGAGGACCAAUGCUCCGGAGGGAGGAAAAGGGGCUGAGUAAGAAUAAGAAAAGUGGGCAUUAACGUCCAACACUGAUAUUCAACAGAGGAUUGAGCAUCA
B11: 181288587_181288707_5387_3pUTR_ENSMUSG00000000826_ENSMUST00000072334|mouse|control|control (ssRNA)
RNA: GGGAGUUCUACAGUCCGACGAUCUCAUAAUCCAGUGGCUUGGUUUGGCCAUUAAGACCAGAGGACAUGGUUACUUGCUCUGGAGUAAAAAGCUAGAGCUGUUAGGCAAGAAUUCAACCACUAAGGGGCCAGACACUGUGAGGGCAACAGAGGAUUGAGCAUCA
B12: chr2:122485053:122485054:-_ENSG00000155438_ENST00000285814|hu_mus|FALSE|FALSE (ssRNA)
RNA: GGGAGUUCUACAGUCCGACGAUCUAAGCCUGAGUUUCAUAAGGAUAGUAAAACUGAGGGACCGAUGAAGCCUGAAGACAAAUUCAGGACAGGAAAGGGCACAGUCAGGUUCCCAGUGGCUUUCCUCACUGGAAAACCAAACAUCAACAGAGGAUUGAGCAUCA
B13: chr19:15981513:15981514:-_ENSMUSG00000024640_ENSMUST00000025542|mus_hu|motif|central (ssRNA)
RNA: GGGAGUUCUACAGUCCGACGAUCUAAAGCAUCAUCUCCUUUGGCAUUGCCAAUGCGGAAUGGAAUAUUCAUCUUGCUUCGGUUUUGGGGCUCCACUGGACAAACGUAGAAUCCUUGAGAAUUAUCAAUAAUCUCAUAAAUUGUCAACAGAGGAUUGAGCAUCA
B14: chr10:70021928:70021929:-_ENSMUSG00000037747_ENSMUST00000162251|mus_mus|motif|central (ssRNA)
RNA: GGGAGUUCUACAGUCCGACGAUCAUGCAUGCUUCAGUGGGGACAUCUGAUGGCAGAUGGACAACAGAGGGUAAUGCUCCGGUGGGAAGACAGGGUGUGUGGGGCGGGGAAGGGGCGAAAGUGGUGUUAGCGUCCGACACUGAUCAACAGAGGAUUGAGCAUCA
B15: chr10:70021928:70021929:-_ENSMUSG00000037747_ENSMUST00000162251|mus_hu|FALSE|FALSE (ssRNA)
RNA: B10 RNA with G80U, G81A
B16: 19988787_19988907_277_5pUTR_ENSG00000144566_ENST00000273047|human|control|control (ssRNA)
RNA: GGGAGUUCUACAGUCCGACGAUCCGGCGUCGCCUGCUCUUAGCGCCGCUCCCCUCACACUGGACUGUGCGGGGCUCGUGCCGUGGUGCCGCCCCUGUCGGGCUCCGUCUCCGCCUCUCGCCGCUCCCCCUUCCUCUUUCCUUUCAACAGAGGAUUGAGCAUCA
B17: 178098831_178098951_708_CDS_ENSG00000116044_ENST00000397062|human|control|control (ssRNA)
RNA: GGGAGUUCUACAGUCCGACGAUCGAAAAAGGCUUUCUCUUGCUCCUUUUGGAGUUGUUCUUGUCUUUCCUUUUCAAGUUUUUUCUGUUUUUCCAGCUCAUACUCUUUCCGUCGCUGACUGAAGUCAAAUACUUCUCGACUUACCAACAGAGGAUUGAGCAUCA
B18: chr10:1038518:1038519:+_ENSG00000107937_ENST00000545048|hu_hu|hu_hu_hu_mus_False|68_68 (ssRNA)
RNA: GGGAGUUCUACAGUCCGACGAUCCAGUCUGUCAUGGUAAUUCUGUUGAGUAAAUUUGACUUUUCUCAUGUAAAAAUGUCGAAUCCGAUGAAUUUGAUAAUGUUUAUGAAUAACCGUUGGAGUCUUUCGUUGAGUCUUGGAUAACAACAGAGGAUUGAGCAUCA
B19: chr8:30550554:30550555:-_ENSG00000104687_ENST00000414019|hu_mus|FALSE|FALSE (ssRNA)
RNA: GGGAGUUCUACAGUCCGACGAUCGCCGGCAUUCUCCAGUUCCUCGGUGCAGUUGGAACUGAUGAGUGAAUCAAAAUUUCUCAGUACCUUAUCAUGCCUGAUCAUAAGAGAUGUCUUGGAGCCCAGGGCAGAGAGGAUGCCCGCCAACAGAGGAUUGAGCAUCA
B20: chr6:106728040:106728041:+_ENSMUSG00000013736_ENSMUST00000057578|mus_mus|FALSE|FALSE (ssRNA)
RNA: GGGAGUUCUACAGUCCGACGAUCAGGAGCCACACCAAGAUCAUAGAUCAGGUGGAUCAAAUGGUUUACAUGGUCACCAGUAAGAAUUUUCUUCAGUUCUACCCAAAUCCUCUCUCCUGAUAUUCCAGCCAAACCUUUGGCAUUCAACAGAGGAUUGAGCAUCA
B21: chr22:19452774:19452775:-_ENSG00000070010_ENST00000399523|hu_hu|hu_hu_hu_mus_False|88_108 (ssRNA)
RNA: GGGAGUUCUACAGUCCGACGAUCCUUUUCAUUAUAGUUGAUAGCAAUCACAUCCCCAGUCGUCAGACAGGCGAAGUUUCUCAAUGCAUUUUCUAAUACCGCUUUAGGGUUGGUAAUAUCCAGGAAGUCUGGGCUCUGAGGCUGCAACAGAGGAUUGAGCAUCA
B22: chr7:148083511:148083512:+_ENSMUSG00000025487_ENSMUST00000026560|mus_mus|motif|central (ssRNA)
RNA: GGGAGUUCUACAGUCCGACGAUCCAAAUCCAGCACUCGCGGCUGCACCCACGUCAUGUGAACCCGCUUGUCCACCUCGUCGGUGCUGCCUCUCACCAGCCCCACCGAGAGUGCCUUCAUCACCAGCAACUCCACCUUGUUGACCAACAGAGGAUUGAGCAUCA

biological target: T1, UNK ZnF1-3; assay: nsRBNS (natural sequence RNA bind-n-seq); RBNS binding buffer (assumed for nsRBNS): 25 mM Tris pH 7.5, 150 mM KCl, 3 mM MgCl2, 0.01% Triton X-100, 500 ug/ml BSA, 20 U/ml SUPERase-In, 4 C; UNK is unkempt and MSI1 is Musashi-1; names of the RNAs are library labels; protein concentration not given here; high values mean tight binding

| Binder | binding signal |
| --- | --- |
| B1 | 0.859 enrichment R |
| B2 | 1.06 enrichment R |
| B3 | 0.308 enrichment R |
| B4 | 1.34 enrichment R |
| B5 | 0.807 enrichment R |
| B6 | 0.931 enrichment R |
| B7 | 4.45 enrichment R |
| B8 | 0.856 enrichment R |
| B9 | 1.03 enrichment R |
| B10 | 4.93 enrichment R |
| B11 | 1.11 enrichment R |
| B12 | 0.908 enrichment R |
| B13 | 0.859 enrichment R |
| B14 | 1.77 enrichment R |
| B15 | 4.68 enrichment R |
| B16 | 0.72 enrichment R |
| B17 | 0.134 enrichment R |
| B18 | 0.535 enrichment R |
| B19 | 1.28 enrichment R |
| B20 | 0.982 enrichment R |
| B21 | 0.864 enrichment R |
| B22 | 0.75 enrichment R |
